Measured values reported in PMC13494018.

B1: design_603_0b98da89-d791-4423-9b2d-fd1b7292da18_2465_dldesign_0_cycle1_af2pred (protein)
chain: ASEKAKAFSEAQRLLVRAGKLAAADPKTAPVAELVQKAIFALGDNLEEGLKLAEEAAELAKKIGDEETAKLVKEAAEKIKEVI
B2: design_603_0b98da89-d791-4423-9b2d-fd1b7292da18_2381_dldesign_0_cycle1_af2pred (protein)
chain: AAAAAEEAATAAAAALGKAVAAQVLAAADDPEKRGALVAEAQAIADKLSPAQRAAMAAAMHEAHEKIAEKKSEKAR
B3: design_604_3e0b3014-b333-46f1-8adc-d7f0bf8048fa_188_dldesign_0_cycle1_af2pred (protein)
chain: GALEEIKKLGKKAKEAAKNGDSSEAIREFAKLAKAAGKALTPEFAKKASEKLYEVVDTLAKDEEEGKKLLEKKVEEIVKEAKKYLE
B4: design_604_3e0b3014-b333-46f1-8adc-d7f0bf8048fa_498_dldesign_0_cycle1_af2pred (protein)
chain: MLEFLEKVEEKADKKIEEALAKEDPVKALEEEKKKMEAELKAKSEAAKGDPGLHKLYLTAARLAKNQFDVEIKKAKEELE
B5: design_603_0b98da89-d791-4423-9b2d-fd1b7292da18_2081_dldesign_0_cycle1_af2pred (protein)
chain: AEEAEKKVKELAKKAEEAFRRAREAGAKAVEKDPSVAKRASELVHQAAQYRAEAKAAKDPEEAKEALKKAEKAREELEKLAKA
B6: design_603_0b98da89-d791-4423-9b2d-fd1b7292da18_1252_dldesign_0_cycle1_af2pred (protein)
chain: AKEVVKKAKAEAKKLGEKAAAAETLEEAKKLVKELRKEAEKQAKEMKKAGAPEKDIKEVLTTAAELGAEALAEVRS
B7: design_603_0b98da89-d791-4423-9b2d-fd1b7292da18_1535_dldesign_0_cycle1_af2pred (protein)
chain: MEEKYLKEAEKLLEEGKKEIERAGKEEGAEAAKEVGKKYLEKLTEVAKKLSPEKEGEVLLKFKKESMKIIKEAEEREK
B8: design_603_0b98da89-d791-4423-9b2d-fd1b7292da18_2259_dldesign_0_cycle1_af2pred (protein)
chain: GAAALAAGKAALKEAKDTAAKANEAMGGGLQPVFDSAMKTVEAKKGDPAAYLKAATAFKTTFSRILKLAS
B9: design_604_3e0b3014-b333-46f1-8adc-d7f0bf8048fa_739_dldesign_0_cycle1_af2pred (protein)
chain: KEEILKEAKKLKEEAVKKAKEGNAEEGRKARKEFLEEMKKMAEKGDKKEISKITHEALEKIAEAIQEAKEKARKEEEEKK
B10: design_603_0b98da89-d791-4423-9b2d-fd1b7292da18_1943_dldesign_0_cycle1_af2pred (protein)
chain: PPADELLALADKKAEEVEKKIEEAAEYGKKSGDKEKALKLIDEVLKEAEKEAEELIAKPETRAAGVILRNEAEVMAKNAKEKLLK
B11: design_603_0b98da89-d791-4423-9b2d-fd1b7292da18_2015_dldesign_0_cycle1_af2pred (protein)
chain: KETAEELLENARKLAEKAGELVGPELLEVMEKMIEAAKKEDGKKEIEELAKEALELAKKAGVPEAAEYIHQAKADAYAANVFRK
B12: design_603_0b98da89-d791-4423-9b2d-fd1b7292da18_1486_dldesign_0_cycle1_af2pred (protein)
chain: MSIELLAEAARAAVRIARALGEAEDVETAVAFRDKAIEAAAEDEEMAKKIIAAAKEVEDPATALAAARAALAAVEAFAA
B13: design_603_0b98da89-d791-4423-9b2d-fd1b7292da18_2271_dldesign_0_cycle1_af2pred (protein)
chain: MTPEEKKAAEAEKIAAAADAAIKAAEKAIASGTKAEIATEAARLESVAMAAKALGTAPDIAERAEAAAEKAWQAAVEKLE
B14: design_603_0b98da89-d791-4423-9b2d-fd1b7292da18_2026_dldesign_0_cycle1_af2pred (protein)
chain: SSMKEEEIKEMEKAAKKAAELLDDEEAAKKLLEAVKLAIEDPKEGTKKLREIAKEIGAKGSEEVKKALEEAVHAALRYRAI
B15: design_604_3e0b3014-b333-46f1-8adc-d7f0bf8048fa_423_dldesign_0_cycle1_af2pred (protein)
chain: AKEKALKEALKEFDKAQEYGFDYVAEAKKNPEVYEEAYEERKKAIKEAKELYKEATTEEKAKELLELAKKEAEKFKEKAKEL
B16: design_603_0b98da89-d791-4423-9b2d-fd1b7292da18_1770_dldesign_0_cycle1_af2pred (protein)
chain: DLEEVKKKASELLFKAIDLVSSGEKEEEGEKAIEEAKKILLSYGKEHPEYAKEMEEGAKKVESVYESAKKAAK
B17: design_603_0b98da89-d791-4423-9b2d-fd1b7292da18_1568_dldesign_0_cycle1_af2pred (protein)
chain: DEELKKEAKEEIKKAAEKGIAAAKAGNILEAQFYAVEAREIGREYAKKIKNKELAKEVKEYAKKQAEKIRAEAAKVLAA
B18: design_603_0b98da89-d791-4423-9b2d-fd1b7292da18_1531_dldesign_0_cycle1_af2pred (protein)
chain: SEAKEEAKKALERLKKVRERAKEEAPLLTPEERKELSELLAKAREYLNLALVSKDEKEAKKYVEKGKEYLEKAEKLIEKAKAKA
B19: design_604_3e0b3014-b333-46f1-8adc-d7f0bf8048fa_145_dldesign_0_cycle1_af2pred (protein)
chain: IKQLEQLLEMAEEEAKKDPVTGIALARATINRADRLAASGTPEEAKKANEIKEKAEKVKKEAEAKLAAAEAAAKA
B20: design_604_3e0b3014-b333-46f1-8adc-d7f0bf8048fa_148_dldesign_0_cycle1_af2pred (protein)
chain: MKEASEEMAKAYEALAELRLLAKKIPEFKEDAEKAEKKLKEAVKADPETALKLAKETKEEVEKAIEKAKKKL
B21: design_603_0b98da89-d791-4423-9b2d-fd1b7292da18_2319_dldesign_0_cycle1_af2pred (protein)
chain: AETWLDALDDAAKDHPSFAYAFATSIAKRAEEKIKELTEKAKENASNPELKKKLLEKAEEYKKVLEKAKEVAEKALKEYLA
B22: design_603_0b98da89-d791-4423-9b2d-fd1b7292da18_1956_dldesign_0_cycle1_af2pred (protein)
chain: VTRAELAALAHEVQEAANEVYFEAKKSKNTEKLQALAREAKALVKQAASADPETALALLKEAQALVDEAKKILEKEKKE
B23: design_603_0b98da89-d791-4423-9b2d-fd1b7292da18_1818_dldesign_0_cycle1_af2pred (protein)
chain: AEEKIKEGEEKAKKFVEKAKELAKEGKYNAALGYVEAAKDVAKEIEKLSEEGKEVGKKIKEEAEKAEKIVKEKEKEKKELEE
B24: design_604_3e0b3014-b333-46f1-8adc-d7f0bf8048fa_672_dldesign_0_cycle1_af2pred (protein)
chain: ALEKATEAAKKAGEAVAKALGEEGKPVAEEAIEKIADPSTWKDGFSLFLRYAYYAGEEVYKKVDELLDEVLELLS
B25: design_603_0b98da89-d791-4423-9b2d-fd1b7292da18_1699_dldesign_0_cycle1_af2pred (protein)
chain: MTDLEIVEENIKEAREEFARDPRLGLAVARATVSTAKAMSKKSEEGKKALEKAKAFLEELEAEYRARLAAAAAAAAAAE
B26: design_603_0b98da89-d791-4423-9b2d-fd1b7292da18_1380_dldesign_0_cycle1_af2pred (protein)
chain: GEEVAKVLEKNAEIAREGDAEEAIAALKEAAKELNKYHKLQPYAERLEFLAEELKKNKADPEKAAAIAKYGAELLKKAAEVAK
B27: design_604_3e0b3014-b333-46f1-8adc-d7f0bf8048fa_253_dldesign_0_cycle1_af2pred (protein)
chain: SETTEKLKKELEAAKKEGKEALAKAEAAGDAEAAKKAGSDAAGKLYEIAAEADSAGDKETAKEARKAAKEIREAAKKAIAAAKAKAAA
B28: design_604_3e0b3014-b333-46f1-8adc-d7f0bf8048fa_503_dldesign_0_cycle1_af2pred (protein)
chain: SAALVDARVAAADALYDAAIAAGYESLAGKIATAFIRGAATGVEAALERASAVAPEELKPVVAAEAAKVAAVA
B29: design_603_0b98da89-d791-4423-9b2d-fd1b7292da18_2150_dldesign_0_cycle1_af2pred (protein)
chain: HERFKYAASAETIAEQVEETAKIYGDEELKEAAKKIKEAAKEAEKSEDAEEAKKAYEKAKEIRKKARKELKAKKA
B30: design_603_0b98da89-d791-4423-9b2d-fd1b7292da18_1363_dldesign_0_cycle1_af2pred (protein)
chain: EEEERKSRQAYGKALSLIELARHAAKADPKAYPLALKYIEKAKELAEEASEELKKEVLEEAEEAEKEVLELGKK
B31: design_604_3e0b3014-b333-46f1-8adc-d7f0bf8048fa_12_dldesign_0_cycle1_af2pred (protein)
chain: MNLEEAKNLLEAAKELVEEAKELLKEGKYKQALAFAKTAYEIAEKVAKEVPELAKEAEKIKKEAKEVIEEAKKAL
B32: design_603_0b98da89-d791-4423-9b2d-fd1b7292da18_2191_dldesign_0_cycle1_af2pred (protein)
chain: MEEAKKKAEELIKRAKEHVEKARKIAKEGGSTMEAMLHILEAEADAREALKIGEKYPELKEMAEEAKEYVKKTRKEIKAILKA
B33: design_603_0b98da89-d791-4423-9b2d-fd1b7292da18_2382_dldesign_0_cycle1_af2pred (protein)
chain: ALAAAKEKAKAIEEKLSQAIFDGADKGPEVVFKAAEEAEKEVEEMKKADPKAKEEVKRAKEAVKKAKAVGKSMKEAEENAKKGA
B34: design_604_3e0b3014-b333-46f1-8adc-d7f0bf8048fa_694_dldesign_0_cycle1_af2pred (protein)
chain: SVEEKLKEAEKVFKEVEERAKKVEAKDPEEGKKLREELAKARELAESDPSKAPEAAQQARIALTEAEWEVRKKEK
B35: design_603_0b98da89-d791-4423-9b2d-fd1b7292da18_2177_dldesign_0_cycle1_af2pred (protein)
chain: MKALEEAEEFAKKMIEEAKKWGEAEADVAKVLGKSLLEAVEKTLKEKNEEAALAVAKEGKEKAKKIMDRIKEDIERAKKS
B36: design_604_3e0b3014-b333-46f1-8adc-d7f0bf8048fa_75_dldesign_0_cycle1_af2pred (protein)
chain: SAEAEEAEKKALLEFSEAAAELRGLATLGKNKGNAKELAEKGFKAIEEGKKALEAATKTEEKKEIATRYAKELKELKEKLEKALS
B37: design_604_3e0b3014-b333-46f1-8adc-d7f0bf8048fa_596_dldesign_0_cycle1_af2pred (protein)
chain: DAKKEIQELTDEAIKKIEEYAKKAKDPKNYEKAIKEAVDTVHEAQQKLAEIGKKYGPEAEKYAKEQRKKVIDAGKKYIEEAKKAQA
B38: design_604_3e0b3014-b333-46f1-8adc-d7f0bf8048fa_171_dldesign_0_cycle1_af2pred (protein)
chain: QEALKKELEKAAAKVKELAEYIEKNAEKLTAEEAEKIAEELRKLAKKLREIGEKLDAETRKEAQKAVDLAYEAAALAKSIAARKK

Biological target: VTCN1, Q7Z7D3
Sequence (Q7Z7D3 whole entry): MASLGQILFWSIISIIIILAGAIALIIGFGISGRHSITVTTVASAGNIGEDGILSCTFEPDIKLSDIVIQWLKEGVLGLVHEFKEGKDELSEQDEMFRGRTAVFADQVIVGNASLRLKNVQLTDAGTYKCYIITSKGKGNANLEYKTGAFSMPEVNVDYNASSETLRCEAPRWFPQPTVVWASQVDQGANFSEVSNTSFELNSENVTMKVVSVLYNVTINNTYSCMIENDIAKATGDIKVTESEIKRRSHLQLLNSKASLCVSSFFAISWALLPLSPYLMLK

Binding in a display sort, inactive:
B1 not found
B2 not found
B3 not found
B4 not found
B5 not found
B6 not found
B7 not found
B8 not found
B9 not found
B10 not found
B11 not found
B12 not found
B13 not found
B14 not found
B15 not found
B16 not found
B17 not found
B18 not found
B19 not found
B20 not found
B21 not found
B22 not found
B23 not found
B24 not found
B25 not found
B26 not found
B27 not found
B28 not found
B29 not found
B30 not found
B31 not found
B32 not found
B33 not found
B34 not found
B35 not found
B36 not found
B37 not found
B38 not found
